hgDAF12 agonist: hgDAF-12 agonism, primary luciferase screen; HEK293 GAL4-hgDAF12 UAS-luciferase reporter, agonist luminescence; normalized to butyrate control; activation, % at 6.8 µM; 370,000 tested, 1.8% active;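 active = activation above a cutoff set at the mean of all screened compounds plus 3 SD, cut at about 10% in these data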;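 note: 0% = DMSO wells and 100% = sodium butyrate wells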
SMARCA2 act: increases SMARCA2 function in MMTV reporter cells | AID 652017 | activation, % at 9.1 µM | 370,000 tested, 1% active | MG213 cells, MMTV-luciferase reporter, dexamethasone, overnight; in the data active = activation above about 7.8%;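 note: 0% = vehicle wells and 100% = reference activator wells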
ssDAF12 agonist: S. stercoralis DAF-12 activation, primary screen; HEK293 ssDAF-12/GRIP1 lit1-tk-luc reporter, luminescence; % of 3 µM dafachronic acid response; activation, % at 6.8 µM; 370,000 tested, 1% active; AID 652126;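 active = activation above the mean over all tested compounds plus 3 SD, cut at about 0.9% in these data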;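 note: 0% = DMSO-only wells and 100% = 3 µM delta7-dafachronic acid wells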
DAX1 inh-1: NR0B1 (DAX1) inhibition | P51843 | HEK293 Gal4-DAX1 luciferase reporter, luminescence | inhibition, % at 6.75 µM | 340,000 tested, 0.99% active | AID 504766;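 active = inhibition above the mean over all tested compounds plus 3 SD, cut at about 4.2% in these data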;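 note: 0% = DAX1-transfected cells with DMSO and 100% = empty-vector control cells with DMSO; inhibition shows as a rise in luminescence from relieved DAX1 repression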
Target sequence (P51843 207-470 limits assumed): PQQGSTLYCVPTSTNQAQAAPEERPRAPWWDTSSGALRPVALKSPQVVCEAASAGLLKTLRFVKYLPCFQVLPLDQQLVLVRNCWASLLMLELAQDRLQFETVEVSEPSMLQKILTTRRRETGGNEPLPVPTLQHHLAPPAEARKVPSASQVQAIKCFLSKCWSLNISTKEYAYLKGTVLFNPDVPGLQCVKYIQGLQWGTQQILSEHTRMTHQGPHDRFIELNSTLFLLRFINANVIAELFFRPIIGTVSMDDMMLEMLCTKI
DAX1 inh-2: inhibitors of DAX1 repression of SF-1 activated StAR promoter; inhibition, % at 6.8 µM; HEK293T StAR-luciferase reporter, SF-1/DAX-1 repression relief; AID 652010; 370,000 tested, 1.1% active;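 active = inhibition above the mean over all tested compounds plus 3 SD, cut at about 3.6% in these data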;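 note: 0% = DAX-1 cells with DMSO and 100% = cells lacking DAX-1 with DMSO; higher inhibition means more luminescence from relief of DAX-1 repression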
hcDAF-12 act: activates DAF-12 receptor from parasite H. contortus | HEK293 hcDAF-12 lit1-tk-luc reporter, luminescence; 0% DMSO, 100% Δ7-dafachronic acid | activation, % at 6.8 µM | 370,000 tested, 1.4% active;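 active = activation above the mean of all tested compounds plus 3 SD, cut at about 5.5% in these data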;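 note: 100% = response to 3 µM Δ7-dafachronic acid high control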
SMARCA2 conf: confirmation of SMARCA2 (BRM) function activators | 3,500 tested, 30% active | MG213 cells, MMTV-luciferase with dexamethasone, luminescence, overnight; MG213 cells expressing E1A, Rb sequestered; DMSO wells 0%, reference activator 100% | shares compounds with SMARCA2 act | activation, % at 9.1 µM | AID 652260;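 active = activation above its plate's cutoff, the mean activation of tested wells plus 3 SD, cut at about 7.9% in these data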
GAL4-VP16 Luc: counter-screen for SMARCA2 activators: GAL4-VP16 luciferase reporter activation; activation, % at 9.1 µM; AID 686939; 3,500 tested, 41% active; HEK293 GAL4-VP16 pG5luc reporter, luciferase luminescence; scaled: DMSO wells 0%, SAHA wells 100%; shares compounds with SMARCA2 act;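 active = activation above the solvent-only control well mean plus 3 SD, averaged across control plates, cut at about 5.2% in these data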
* = called active by the depositor. Rows were chosen to be rich in hits. Some 4.8% of all compounds tested hit in one or more screens of this group.

`O=C(Nc1cccc(S(=O)(=O)N2CCCCC2)c1)c1ccccn1` gave hgDAF12 agonist -1, SMARCA2 act 1, ssDAF12 agonist -1, DAX1 inh-1 1, DAX1 inh-2 -1 and hcDAF-12 act 0.
For CN(C)CCCNc1ncnc2c1cnn2-c1ccccc1 the results were DAX1 inh-1 1.
Screening CC(=O)C1CCC2C3CC=C4CC(SC(=N)N)CCC4(C)C3CCC12C (stereo unspecified) returned hgDAF12 agonist 2, SMARCA2 act 10*, ssDAF12 agonist -1, DAX1 inh-1 -1, DAX1 inh-2 -4, hcDAF-12 act -2, SMARCA2 conf -6 and GAL4-VP16 Luc 1.
Screening COC(=O)c1ccccc1NC(=O)CN1CCOCC1 returned hgDAF12 agonist -1, SMARCA2 act 2, ssDAF12 agonist -1, DAX1 inh-1 3, DAX1 inh-2 1 and hcDAF-12 act 0.
`COc1cc(C=O)ccc1OCc1ccccc1Br` gave hgDAF12 agonist 5, SMARCA2 act 15*, ssDAF12 agonist 0, DAX1 inh-1 -1, DAX1 inh-2 1, hcDAF-12 act 6.2*, SMARCA2 conf 7 and GAL4-VP16 Luc 8.0*.
Screening NC(=S)N=Nc1c(O)n(CC(=O)Nc2ccccc2)c2ccccc12 returned hgDAF12 agonist -1, SMARCA2 act -2, ssDAF12 agonist -1, DAX1 inh-1 -1, DAX1 inh-2 0 and hcDAF-12 act -2.
CCOC(=O)c1sc(NC(=O)CSc2ncccn2)nc1C was read as hgDAF12 agonist 3, SMARCA2 act -1, ssDAF12 agonist -1, DAX1 inh-1 0, DAX1 inh-2 -1 and hcDAF-12 act 0.
O=C(Nc1ccccc1)Nc1ccc2ncoc2c1 was read as hgDAF12 agonist 7, SMARCA2 act 13*, ssDAF12 agonist -1, DAX1 inh-1 0, DAX1 inh-2 1, hcDAF-12 act 3, SMARCA2 conf 2 and GAL4-VP16 Luc 7.3*.
Cc1cc(C(=O)Nc2cccc(C(=O)O)c2)c(C)o1 was read as hgDAF12 agonist 6, SMARCA2 act 5, ssDAF12 agonist -1, DAX1 inh-1 0, DAX1 inh-2 1 and hcDAF-12 act -1.
For CCCCC1CCC(c2ccc(C(N)=O)cc2)CC1 (stereo unspecified) the results were hgDAF12 agonist -1, SMARCA2 act -1, ssDAF12 agonist -1, DAX1 inh-1 1, DAX1 inh-2 0 and hcDAF-12 act 0.
`Cc1ccc(O)c(C2=NOC(O)(C(F)(F)F)C2)c1` (stereo unspecified) gave hgDAF12 agonist 0, SMARCA2 act -1, ssDAF12 agonist -1, DAX1 inh-1 0, DAX1 inh-2 1 and hcDAF-12 act -1.
`CNc1ccc(/C=C(\C#N)c2ccccn2)cc1[N+](=O)[O-]` gave hgDAF12 agonist 5, SMARCA2 act 13*, ssDAF12 agonist -1, DAX1 inh-1 1, DAX1 inh-2 2, hcDAF-12 act 1, SMARCA2 conf 13* and GAL4-VP16 Luc 8.0*.
COc1cc(C(=O)N2CC(=O)Nc3ccccc32)cc(OC)c1OC was read as hgDAF12 agonist 4, SMARCA2 act 9.2*, ssDAF12 agonist -1, DAX1 inh-1 2, DAX1 inh-2 0, hcDAF-12 act -1, SMARCA2 conf 0 and GAL4-VP16 Luc 0.
For O=C(/C=C1\SC(=O)NC1=O)Nc1ccc(F)cc1 the results were hgDAF12 agonist 3, SMARCA2 act 8.4*, ssDAF12 agonist -1, DAX1 inh-1 0, DAX1 inh-2 0, hcDAF-12 act 2, SMARCA2 conf 6 and GAL4-VP16 Luc 2.
CCN(c1ccccc1)S(=O)(=O)c1ccc(OC)c(N=N/C(C(=O)Nc2ccccc2)=C(/C)O)c1 was read as hgDAF12 agonist 1, SMARCA2 act -4, ssDAF12 agonist -1, DAX1 inh-1 0, DAX1 inh-2 0 and hcDAF-12 act -1.
`COc1ccc(C(=O)OC2CCN(c3ncc(C(F)(F)F)cc3Cl)CC2)cc1` gave hgDAF12 agonist 1, SMARCA2 act 0, ssDAF12 agonist -2, DAX1 inh-1 1, DAX1 inh-2 -1 and hcDAF-12 act 1.
For COc1ccc(OC)c(NC(=O)CSc2nc3ccccc3cc2Cc2ccccc2)c1 the results were hgDAF12 agonist 1, SMARCA2 act -1, ssDAF12 agonist -1, DAX1 inh-1 0, DAX1 inh-2 2 and hcDAF-12 act -1.
COc1ccccc1N1CCN(C(=O)C2CCN(C(=O)c3ccccc3Cl)CC2)CC1 was read as hgDAF12 agonist -3, SMARCA2 act 8.2*, ssDAF12 agonist -1, DAX1 inh-1 0, DAX1 inh-2 -2, hcDAF-12 act -2, SMARCA2 conf -2 and GAL4-VP16 Luc 0.
For CCn1c2ccccc2c2cc(CNCc3ccc(OC)cc3OC)ccc21 the results were hgDAF12 agonist 2, SMARCA2 act -6, ssDAF12 agonist -3, DAX1 inh-1 -1, DAX1 inh-2 -2 and hcDAF-12 act -2.
For COc1ccc(C(=O)CSc2nccn2C)cc1 the results were hgDAF12 agonist 12*, SMARCA2 act 11*, ssDAF12 agonist 0, DAX1 inh-1 4, DAX1 inh-2 1, hcDAF-12 act 2, SMARCA2 conf 5 and GAL4-VP16 Luc 5.
`COC(=O)c1ccc(CSc2nc3ccccc3s2)o1` gave hgDAF12 agonist 6, SMARCA2 act 14*, ssDAF12 agonist -1, DAX1 inh-1 0, DAX1 inh-2 2, hcDAF-12 act 0, SMARCA2 conf 3 and GAL4-VP16 Luc 2.
`O=C(CNCc1cccs1)Nc1ccc(S(=O)(=O)N2CCCCC2)cc1` gave hgDAF12 agonist 0, SMARCA2 act -4, ssDAF12 agonist -1, DAX1 inh-1 0, DAX1 inh-2 -1 and hcDAF-12 act -2.
